Test results from PubChem BioAssay (NCI).
This is part of a sample that, as a whole, favours compounds with a hit. Of some 83,000 tested, about 20% had one in any assay.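 Method: cells in 96-well plates; compound added at one concentration; 48 h incubation; percent growth measured; values under 10 scored active.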 Calls of active or inactive are those of the source.

Each compound was assayed on RPMI-8226 leukemia (assay: NCI-60 one-dose screen, 48 h (100 = growth as untreated, 0 = no growth, -100 = all killed)). Conditions: 10 µM unless noted.
For `CCOC(=O)/C(C#N)=C\c1c[nH]c2ccccc12`, the growth was 55.7% (inactive).
For `COc1cc(C(=O)N2CCN(c3ccccc3)CC2)c2ccccc2n1`, the growth was 35.1% (inactive).
With `CCOC(=O)c1ccc(NC(=O)Nc2nccs2)cc1` the growth was 6.43% (active).
In the case of `O=c1n(CC2CO2)c(=O)n(CC2CO2)n1CC1CO1` (centres undefined), the growth is reported as 57.5% (inactive).
For `S=C=Nc1ccc2ccccc2c1`, the growth was 103% (inactive).
With `Oc1cccnc1CN1CCCC1` the growth was 100% (inactive).
For `Cc1cccc(C)c1NC(=S)/N=C\c1c(O)[nH]c(=O)[nH]c1=O`, the growth was 98.3% (inactive).
In the case of `O=[N+]([O-])c1c(O)c(CNCCCO)cc(CNCCCO)c1O`, the growth is reported as 116% (inactive).
For `CN(C)c1ccc2c(N(C)C)cc(N(C)C)nc2c1`, the growth was 69.8% (inactive).
`Cc1cccc(-[n+]2noc(N)n2)c1` was tested, and the growth was 68.5% (inactive).
For `CCNC(=O)OCCc1c2ccccc2nc2ccccc12`, the growth was 76.7% (inactive).
In the case of `CCCCCCCCCCC(=O)CCCCCCCCCC`, the growth is reported as 98.8% (inactive).
In the case of `c1ccc(Nc2ccccn2)nc1`, the growth is reported as 71.2% (inactive).
In the case of `C[n+]1c(/C=C\C=C\N2CCCCC2)sc2ccccc21`, the growth is reported as -30.4% (active).
`CCC(=O)C1C(=O)c2ccccc2C1=O` was tested, and the growth was 115% (inactive).
With `CCOC(=O)c1cc(C)[nH]c(=O)c1C#N` the growth was 80.4% (inactive).
With `NC(CCl)=NCC12CC3CC(CC(C3)C1)C2` the growth was -50.4% (active).
For `COc1ccc(Br)c2c1C(=O)CC2`, the growth was 112% (inactive).
With `CN1CCCN(C(c2ccccc2)c2ccc(Cl)cc2)CC1` (centres undefined) the growth was 101% (inactive).
